# Source: PubChem BioAssay (Tox21)
# Values joined by “and” are separate entries in the source; they are usually repeats but may differ in a detail not shown here. Equal entries are not always repeated. Inconclusive results are not listed. Active and inactive are the calls of the source. Calls come from the whole dose curve; as a rule, active = well fitted cell-killing curve with a large enough effect in the repeat runs; inconclusive = weak or mixed curves; inactive = flat fitted curve, though single readings scatter.
# Test: qHTS RealTime-Glo MT Cell Viability Assay in HepG2 cells - 32 hour (AID 1224877); note: nearly all actives have a fitted effect of over 55% in size
# Conditions: RealTime-Glo luminescence; series mostly up to 76.8 µM; activity change, negative = cytotoxic: at the top concentration
# From the text: U.S. Tox21 Program National Center for Advancing Translational Sciences [NCATS] NIH Chemical Genomics Center [NCGC] U.S. Environmental Protection Agency [EPA] National Institutes of Environmental Health Sciences [NIEHS] National Toxicology Program [NTP] U.S. Food and Drug Administration [FDA] Tox21 Assay Overview: Measure of cell viability is critical in the cell-base assay. Analysis of cell viability is necessary for the characterization of cell responses to cytotoxic drugs and environmental stress. A RealTime-Glo MT Cell Viability Assay to monitor cell viability in real time of continues cell culture during 40 hours of compound treatment was used to screen Tox21 10K library compounds in HepG2 cells. The RealTime-Glo MT Cell Viability Assay is a nonlytic, homogeneous, bioluminescent method to measure cell viability in real time using a simple, plate-based method. The assay involves adding NanoLuc luciferase and a cell-permeant prosubstrate to cells in culture. Viable cells reduce the proprietary prosubstrate to generate a substrate for NanoLuc luciferase. This substrate diffuses from cells into the surrounding culture medium, where it is rapidly used by the NanoLuc Enzyme to produce a luminescent signal. The signal correlates with the number of viable cells, making the assay well suited for cytotoxicity studies.
# Tox21 Assay Protocol Summary: The mixture of HepG2 cell suspension and reagents were dispensed at 600cells/6 ul/well in 1536-well tissue culture treated black solid bottom plates using a Multidrop dispenser. After the assay plates were incubated at a 37 C/5% CO2 incubator for 5 hours, 23 nL of compounds dissolved in DMSO, positive and negative controls was transferred to the assay plate by a pintool work station. The plates were incubated at 37 C for 40 hours. The luminescence intensity were measured at 0h, 8h, 16h, 24h, 32h and 40h time points using ViewLux plate reader during compound treatment.
# % is set by controls: 0 for no effect and ±100 for the full control effect; potency is the fitted concentration of half-maximal effect.
SMILES,"activity change, negative = cytotoxic",Potency
CCCCCCC#N,-3.47% (inactive),
COc1cc(Cl)c(OC)cc1Cl,0.26% (inactive),
CC1Sc2c(C(=O)O)c(=O)c3cc(F)c(N4CCNCC4)cc3n21 (stereo not given),3.51% [at 35.3 µM] (inactive),
Cl/C=C\C[N+]12CN3CN(CN(C3)C1)C2,2.76% (inactive),
CC(C)(Cl)[N+](=O)[O-],-3.85% (inactive),
C=CCN1CC[C@]23c4c5ccc(O)c4O[C@H]2C(=O)CC[C@@]3(O)[C@H]1C5,1.03% [at 35.3 µM] (inactive),
C[C@@H]1CC[C@H]2[C@@H](C)C(=O)O[C@@H]3O[C@@]4(C)CC[C@@H]1[C@]32OO4,-0.119% [at 35.3 µM] (inactive),
O=C(CBr)OCc1ccccc1,1.37% (inactive),
Nc1nc(=S)[nH][nH]1,0.988% (inactive),
CC[C@H]1C[C@H]2[C@@H]3CCC4=CC(=O)CC[C@@H]4[C@H]3CC[C@]2(C)[C@H]1O,-14.2% [at 35.3 µM] (inactive),
CC(=O)[C@H]1CC[C@H]2[C@@H]3CC[C@H]4C[C@](C)(O)CC[C@]4(C)[C@H]3CC[C@]12C,0.206% [at 35.3 µM] (inactive),
O=C(O)C(F)(F)C(F)(F)C(F)(F)C(F)(F)C(F)(F)C(F)(F)C(F)(F)C(F)(F)C(F)(F)F,5.07% (inactive),
ClCc1ccccc1,1.57% (inactive),
O=C(NC(=O)c1c(F)cccc1F)Nc1cc(Cl)c(Oc2ncc(C(F)(F)F)cc2Cl)c(Cl)c1,-12.9% (inactive),
Brc1ccc(Oc2ccccc2)cc1,,inactive
CN1C(=O)NC(=O)C(C)(C2=CCCCC2)C1=O (stereo not given),3% [at 35.3 µM] (inactive),
O=C(Nc1ccccc1)Nc1cnns1,-16.5% (inactive),
CC1(C)CCC(Cc2ccc(Cl)cc2)C1(O)Cn1cncn1 (stereo not given),-18.4% (inactive),
O=C1NCN(c2ccccc2)C12CCN(CCCOc1ccc(F)cc1)CC2,-20.9% [at 35.3 µM] (inactive),
CCOP(=O)(OCC)SCCSCC,,inactive

SMILES,"activity change, negative = cytotoxic",Potency
N#CCC#N,-12% (inactive),
c1ccoc1,0.336% (inactive),
Cl/C=C\Cl,0.973% (inactive),
C=CCC1([C@H](C)CCC)C(=O)NC(=O)NC1=O,-1.53% (inactive),
CO[C@@H]1[C@H](OC(=O)NC(=O)CCl)CC[C@]2(CO2)[C@H]1[C@@]1(C)O[C@@H]1CC=C(C)C,1.26% [at 15.8 µM] (inactive),
CC(C)=CCOc1c2occc2cc2ccc(=O)oc12,-27.7% [at 35.3 µM] (inactive),
Brc1ccccc1,-0.286% (inactive),
CCCC(Cn1cncn1)c1ccc(Cl)cc1Cl (stereo not given),-17.2% (inactive),
CCCCN(N=O)C(=N)N[N+](=O)[O-],1.87% (inactive),
CCOS(C)(=O)=O,0.402% (inactive),
NNC(=O)c1cccnc1,0.522% (inactive),
CC1CC(CC2CCC(N)C(C)C2)CCC1N (stereo not given),-12.7% (inactive),
II,,7.76 µM (active)
CCCC(=O)Cl,0.376% (inactive),
O=S(=O)(O)C(F)(F)C(F)(F)C(F)(F)C(F)(F)F,15.2% (inactive),
Nc1nc(N)nc(N)n1,-0.537% (inactive),
ClCC(Br)CBr (stereo not given),1.33% (inactive),
Cc1cc(=O)[nH]o1,1.79% (inactive),
C(=NC1CCCCC1)=NC1CCCCC1,,12.4 µM (active) and 12.3 µM (active)
CCC(Br)(CC)C(=O)NC(N)=O,-0.435% (inactive),
